From ChEMBL document CHEMBL4513216, “Probing the Open Global Health Chemical Diversity Library for Multistage-Active Starting Points for Next-Generation Antimalarials” (ACS Infect Dis, 2020)
Among all 69,000 compounds or so, about 8,600 (12%) showed an effect of 50% or more. What follows is part of a selection rich in strong results, with near analogues and random picks from the rest.

The compounds below were run on Plasmodium berghei (assay: Screen against P. berghei liver stage (PbLuc), transformed with Luciferase, at 10uM). Conditions: tested at 10 uM.
Type: functional, HepG2

Structure (SMILES)	INHIBITION [%]
NC(=O)c1cn[nH]c1C1CCCN1C(=O)c1ccccn1 (centres undefined)	11.8
CCOCCCC(=O)NS(=O)(=O)c1ccc(C)s1	11.3
CCCN1CCCn2c(nc(CNC(=O)c3ccsc3)cc2=O)C1	18.5
Cc1ccc(C(=O)N2CCCN(Cc3cscn3)CC2)o1	7.67
Cc1noc(C)c1CN(C)C(=O)c1n[nH]c(N)c1-c1ccccc1	-3.96
Cn1nc(C(C)(C)C)cc1NC(=O)Cn1ccccc1=O	54.3
Cc1ncc(C(=O)N2CCCC(C(=O)c3nccn3C)C2)c(O)n1 (centres undefined)	-6.01
c1cc(-c2noc(CN3CCc4c(ncn4C4CC4)C3)n2)cs1	31.1
COCCCN1CC2(CCCCN2C(=O)c2ccsc2)CC1=O (centres undefined)	20.7
Cc1cnn(CC2CN(CC(=O)NCc3ccco3)CCO2)c1 (centres undefined)	11.2
O=C(Nc1nc(-c2ccccc2)ns1)N1CCC(F)CC1	-47
Cc1cc(C)nc(N2CCOC(C)(C(=O)N(C)C)C2)n1 (centres undefined)	-11.4
CN(C)CCCNc1ncnc2cccc(F)c12	41.8
CCc1cnc(CNC(=O)NC2CCN(C3CCCC3)CC2)s1	-104
O=C(NCCN1CCCCC1)C(c1ccccc1)N1CCCC1 (centres undefined)	-22.1
COCCNC(=O)[C@H]1C[C@@H]2CCN(Cc3ccoc3)C[C@H]2O1	30.1
Cc1ccc(C(=O)NCc2ccnc(N(C)C)c2)c(C)c1	-29.1
Cc1ccsc1C(=O)N1CC[C@H]2CO[C@H](CN(C)C)[C@H]2C1	-47.5
COCC(=O)N1CCC(c2cc3ncccc3c(O)n2)CC1	-27.4
CC(=O)Cn1ncc(N2CCOCC2)cc1=O	-10.5
Cc1ccc(CN2CCC(c3cnccn3)CC2)s1	18.9535
CCCN(Cc1cnc2ccccc2n1)Cc1ccccc1OC	61.9
CCC(C)NC(=O)c1ccc(NC(=O)CCCn2cncn2)c(C)c1 (centres undefined)	5.64
O=C(Nc1ccccc1OCCc1ccccn1)N1CCOCC1	-98.1
Cc1cnn(CC(C)NCC(=O)Nc2ccc(Cl)cn2)c1 (centres undefined)	-100
O=C(O)c1cc2c(nc1-c1ccoc1)CCN(Cc1ccco1)CC2	34.6

Structure (SMILES)	INHIBITION [%]
CCc1ccccc1CN1CCn2nc(CNC(C)=O)cc2C1	22
COc1ccc(OC)c(C(O)CNC(=O)Nc2ccc(F)cc2F)c1 (centres undefined)	-27
CCC1c2cccn2CCN1S(=O)(=O)N1CCOCC1 (centres undefined)	31.2
O=C(C1=COCCO1)N1CC(Oc2nc3c(Cl)cccc3s2)C1	74.6
CC(=O)NCC1CCN(CC2CCOc3ccccc3C2)CC1 (centres undefined)	37.8
CN1CCCC1CNC(=O)CCCOc1cccc(Br)c1 (centres undefined)	9.383
CSCC(=O)N(C)Cc1ccc(N(C)C)cc1	47.4
COc1ccc(NC(=O)NCC(O)c2ccccc2F)c(OC)c1 (centres undefined)	3.15
Cc1nn(-c2ccccc2)cc1C(=O)N1CCCN2CCCC2C1 (centres undefined)	51.3
Cc1nc2cc(=O)[nH]n2c(C)c1CC(=O)NCc1ccoc1	15.465
Cc1nccn1CCCN1CCCC(c2nccn2CC2CCC2)C1 (centres undefined)	41.8
COc1ccc(C(=O)N2CCC3(CC2)c2ccccc2[C@@H](N)[C@@H]3O)cc1	66.55
CCC(O)CN1CCN(C(=O)c2cnn(-c3ccccc3F)c2)CC1 (centres undefined)	-1.37
O=C1[C@H]2CN(Cc3ccoc3)C[C@H]2CN1CCN1CCCC1	3.81
c1csc(CN2Cc3nccn3CC(Cn3cncn3)C2)n1 (centres undefined)	28.5
CCCNC(=O)C1CCN(CC(O)c2ccc(C(F)(F)F)cc2)CC1 (centres undefined)	51.6
CC(=O)Nc1nc(CN(C)CC2CCCN2c2cccnn2)cs1 (centres undefined)	51.7
Cn1ccc(C(=O)N2CCC(Cc3cccc4ncccc34)CC2)n1	42.6
CNC(C)Cc1ccccc1Sc1ccc(O)cc1 (centres undefined)	-2.39
CCN1CCC2(CC1)CC(NCc1cccc(C)n1)c1ccccc1O2 (centres undefined)	-4.88
O=C(c1cccc(-c2ncc[nH]2)c1)N1CC[C@H](CO)[C@@H](O)C1	-12.1
CNC(=O)[C@@H]1[C@H]2CN(Cc3ccccn3)CCN2C[C@H]1c1ccccc1	8.61
CN1C(Cn2cccn2)C[C@@H]2CN(Cc3cnn(C)c3)CC[C@@H]21 (some centres undefined)	-10.3
c1ccc(N2CCC3(COCCN(Cc4cccs4)C3)C2)nc1 (centres undefined)	-7.28
c1ccc(CCCN2CCN(CCn3cncn3)CC2)cc1	15.1
CC1CCCN(Cc2ccc(C(N)=O)cc2)C1 (centres undefined)	50.5

Structure (SMILES)	INHIBITION [%]
CC(=O)c1cccc(NC(=O)CN2CCCCC2C)c1 (centres undefined)	14
CN(C(=O)c1cn(C)cn1)[C@@H]1CCC[C@@H](Oc2ccccc2)[C@@H]1O	60.5
CCc1c(C)sc2nc3n(CCN(C)C)nc(SC)n3c(=O)c12	30.5
CN(C)CCNC(=O)c1ccc2c(-c3nccs3)noc2c1	-33
CCCC(=O)N(CCN1CCOCC1)c1nc2c(OC)ccc(C)c2s1	-0.473
O=C(CNc1cccc(S(=O)(=O)C(F)F)c1)NCc1ccco1	51.7
CC(=O)N1CCC(N2CC(Cc3nccc4ccn(C)c34)C2)CC1	28
Cc1nn(C)c(Cl)c1C1CCCN1Cc1ccc(C(N)=O)cc1 (centres undefined)	-1.14
Cc1c(Br)cnn1CCC(=O)N(C)Cc1c(Cl)cnn1C	32.2
CCCc1n[nH]c(C2CN(C(=O)c3n[nH]c4ccccc34)CCO2)n1 (centres undefined)	21
CCN(CC1CN(Cc2ncc(C)o2)CCO1)c1cccnn1 (centres undefined)	-17.4
CN(C)c1cccc(C(=O)N2CCCSCC2CN2CCCC2)c1 (centres undefined)	11
CCC(NC(=O)c1c(C(=O)O)cnn1C)c1ccc(C)cc1C (centres undefined)	15.9
CCC(=O)N1CC[C@@H]2[C@H](CC1)N(Cc1cccc(C)n1)CCS2(=O)=O	2.4
COc1ccc(C2=NOC(C#N)C2)cc1 (centres undefined)	15.9
Cc1noc(COCC(=O)Nc2ccc(Br)c(C)n2)n1	10.7
COCCN(C)C(=O)Nc1ccc2c(ccn2CC(=O)N(C)C)c1	19.73
CN(C)C(=O)N1CCN(C(=O)c2cccc(Cl)c2)CC2(CNC(=O)C2)C1 (centres undefined)	79.6
CN(C)C(=O)COCC1CN(Cc2ccoc2)Cc2nnn(C)c21 (centres undefined)	-3.24
CN1C[C@@H]2COC[C@]2(C(=O)NCCc2cccs2)C1	34.6
COCCN1CCN(Cc2ccc(F)c(C)c2)[C@H]2CS(=O)(=O)C[C@H]21	28.5
O=C(NCCCNc1ccc(C(F)(F)F)cn1)c1ccc(F)cc1Br	82.6
CCc1cc(=O)[nH]c(-c2ccc(NC(CO)CC(C)C)nc2)n1 (centres undefined)	-27.4
O=C(NCC(F)(F)F)c1ccncc1	-6.67
Cc1nc(-c2cccc(N3CCC(N[C@@H]4CCOC4)CC3)c2)cs1	44.1
CSCc1cccc(S(=O)(=O)NCc2cnn(C)c2C)c1	78.3

Structure (SMILES)	INHIBITION [%]
CCN(Cc1nc(C)no1)C(=O)C1CC(=O)N(Cc2cccnc2)C1 (centres undefined)	15.6
O=C1NCCN1C1CCN(Cc2nc(-c3ccccc3)no2)CC1	92.3
Cc1cc(N2CCC(NC(=O)CCC3CCCO3)CC2)nc(C)n1 (centres undefined)	62.2
C[C@@H]1CN(Cc2cccc(F)c2)C[C@]12CCN(Cc1cccnc1)C2=O	-13.4
CN(C(=O)c1ccc(Cl)c(S(C)(=O)=O)c1)c1ccccc1	5.91
Cc1cc(C(=O)NC2CCCOc3cc(Cl)ccc32)n(C)n1 (centres undefined)	43.6
CC(=O)c1cccc(NC(=O)Cn2cc(I)cn2)c1	-1.58
CC(C)CCN1CCc2[nH]nc(C(=O)N3CC=CC3)c2C1	50.3
NC(=O)CCN1CCC(C(=O)c2cc(F)ccc2F)CC1	18.2
O=C(NCC1(COc2cnccn2)C[C@@H](O)[C@@H](O)C1)C1CCOCC1 (some centres undefined)	-0.813
COCc1ncn2c1CN(S(=O)(=O)Cc1ccc(C)cc1)CC2	-0.55
CCOCC1CN(C(=O)c2ccco2)Cc2cnn(C)c21 (centres undefined)	18.4
CCc1cn[nH]c1C1CCN(c2cc(C)c3cccc(OC)c3n2)CC1	42.7
O=C(CN1CCOC(c2ccc(Cl)s2)C1)NCc1ccco1 (centres undefined)	52.8
CCc1nc(CN(C)CC(N)=O)cs1	31.8
CCc1noc(CN2CCC(NC(=O)c3ccc(C)s3)CC2)n1	-30
CCCNC(=O)c1ncn2c1CN(CC(C)C)S(=O)(=O)c1ccccc1-2	57.9
CCC(C)CN1CCC(n2cc(C3CCCC3)nn2)CC1 (centres undefined)	16.9
N#CCSCCCN1CCN(C(=O)C2CCCC2)CC1	50.7
CCc1nccc(CN2CCC(CNC(=O)C3CCC(C)CC3)C2)n1 (centres undefined)	7.43
C=C(C)COc1ccccc1CNC(CC)c1ccnn1C (centres undefined)	36.7
O=C(CCOc1ccc(Cl)cc1)NCCCn1cccn1	48.8
O=C(NC1CC1)C1(Cc2ccccc2-c2ccncc2)CCOCC1	76.1
COCCN1CCN(C(=O)N2CCCC2)Cc2ccc(C)nc21	62.5
CCS(=O)(=O)N1CCc2ccc(NC(=O)Nc3cccc(C)c3)cc21	85
Cc1nn(C)c(C)c1CC(=O)N1CCCC(n2ccnc2C)C1 (centres undefined)	23.7
